Measurements reported in paper PMC7862700, “An all-to-all approach to the identification of sequence-specific readers for epigenetic DNA modifications on cytosine”.

Legend:
Test in all cases: DAPPL (digital affinity profiling via proximity ligation, sequencing); 10 mM Tris-HCl pH 7.5, 50 mM NaCl, 1 mM DTT, 4% glycerol, room temperature, 30 min; GST-TFs on glutathione beads, 16-mer random dsDNA library, 0.1% formaldehyde crosslink after washing; high values mean tight binding
Conditions in all cases: protein: recombinant; tags: N-terminal GST; dsDNA, one strand shown
FLI1 = target: T1, FLI1 (Homo sapiens, UniProt Q01543 1-452)
T1 sequence: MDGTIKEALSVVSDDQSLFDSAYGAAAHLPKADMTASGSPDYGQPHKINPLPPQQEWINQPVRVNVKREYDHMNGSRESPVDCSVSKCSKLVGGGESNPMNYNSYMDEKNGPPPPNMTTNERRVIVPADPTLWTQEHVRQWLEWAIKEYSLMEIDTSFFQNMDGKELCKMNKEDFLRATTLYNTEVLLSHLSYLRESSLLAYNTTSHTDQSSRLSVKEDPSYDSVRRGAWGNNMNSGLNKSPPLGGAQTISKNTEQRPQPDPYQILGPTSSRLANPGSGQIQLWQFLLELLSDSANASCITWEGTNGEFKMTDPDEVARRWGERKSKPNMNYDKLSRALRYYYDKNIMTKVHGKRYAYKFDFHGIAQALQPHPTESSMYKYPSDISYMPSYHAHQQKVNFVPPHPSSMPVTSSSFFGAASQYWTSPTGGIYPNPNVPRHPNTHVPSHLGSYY
Outline: (§1)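 GST fusions of human transcription factors were expressed in yeast and captured with glutathione beads. Once given DNA barcodes and pooled alongside a tag-only sample, they were incubated for 30 min at room temperature with 200 nmole of a random double-stranded 16-mer DNA library in Tris/NaCl/DTT/glycerol buffer, then washed, crosslinked (0.1% formaldehyde), proximity-ligated, PCR-amplified and sequenced on an Illumina NextSeq500. The binding signal of each hexamer is its read frequency for a factor divided by its frequency for the tag-only sample.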

ELK1 = target: T2, ELK1 (Homo sapiens, UniProt P19419 1-428)
T2 sequence: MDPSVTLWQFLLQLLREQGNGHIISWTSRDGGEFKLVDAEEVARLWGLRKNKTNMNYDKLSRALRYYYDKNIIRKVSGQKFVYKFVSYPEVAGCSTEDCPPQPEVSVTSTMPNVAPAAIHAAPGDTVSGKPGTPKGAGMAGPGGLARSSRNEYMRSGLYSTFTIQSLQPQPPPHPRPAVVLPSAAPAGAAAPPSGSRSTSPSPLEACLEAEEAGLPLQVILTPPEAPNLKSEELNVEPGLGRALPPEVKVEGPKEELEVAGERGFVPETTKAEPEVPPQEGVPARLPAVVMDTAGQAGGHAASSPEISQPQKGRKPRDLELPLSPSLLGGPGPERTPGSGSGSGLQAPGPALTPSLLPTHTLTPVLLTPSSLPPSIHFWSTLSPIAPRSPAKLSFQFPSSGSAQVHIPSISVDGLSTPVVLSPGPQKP
Outline: as §1

GABPA = target: T3, GABPA (Homo sapiens, UniProt Q06546 1-454)
T3 sequence: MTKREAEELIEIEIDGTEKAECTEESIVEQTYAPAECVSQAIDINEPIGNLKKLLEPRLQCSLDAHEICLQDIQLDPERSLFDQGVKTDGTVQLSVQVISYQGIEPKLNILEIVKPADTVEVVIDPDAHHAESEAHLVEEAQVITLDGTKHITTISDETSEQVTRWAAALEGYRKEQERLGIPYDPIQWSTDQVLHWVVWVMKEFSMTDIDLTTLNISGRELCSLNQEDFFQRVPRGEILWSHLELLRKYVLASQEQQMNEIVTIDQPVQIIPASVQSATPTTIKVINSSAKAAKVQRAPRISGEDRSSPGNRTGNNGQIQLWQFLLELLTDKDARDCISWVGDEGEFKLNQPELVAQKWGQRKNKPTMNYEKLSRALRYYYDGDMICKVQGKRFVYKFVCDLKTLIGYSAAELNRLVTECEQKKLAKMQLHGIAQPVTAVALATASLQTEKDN
Outline: as §1

ERG = target: T4, ERG (Homo sapiens, UniProt P11308 1-479)
T4 sequence: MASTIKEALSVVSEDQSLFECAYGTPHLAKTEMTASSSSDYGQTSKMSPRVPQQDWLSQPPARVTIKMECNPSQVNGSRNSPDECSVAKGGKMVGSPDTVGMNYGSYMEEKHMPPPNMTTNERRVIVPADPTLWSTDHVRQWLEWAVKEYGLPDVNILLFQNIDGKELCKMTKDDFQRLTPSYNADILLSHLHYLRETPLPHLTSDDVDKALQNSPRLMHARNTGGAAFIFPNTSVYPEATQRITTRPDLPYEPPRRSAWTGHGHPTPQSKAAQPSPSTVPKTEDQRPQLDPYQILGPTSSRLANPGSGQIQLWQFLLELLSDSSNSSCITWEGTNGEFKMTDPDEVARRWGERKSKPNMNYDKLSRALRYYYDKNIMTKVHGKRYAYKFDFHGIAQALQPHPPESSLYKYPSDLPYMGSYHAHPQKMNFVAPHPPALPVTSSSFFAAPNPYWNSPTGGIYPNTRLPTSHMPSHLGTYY
Outline: as §1

ELF1 = ELF1 (Homo sapiens, UniProt P32519 1-619)
Outline: as §1

EHF = target: T5, EHF (Homo sapiens, UniProt Q9NZC4 1-300)
T5 sequence: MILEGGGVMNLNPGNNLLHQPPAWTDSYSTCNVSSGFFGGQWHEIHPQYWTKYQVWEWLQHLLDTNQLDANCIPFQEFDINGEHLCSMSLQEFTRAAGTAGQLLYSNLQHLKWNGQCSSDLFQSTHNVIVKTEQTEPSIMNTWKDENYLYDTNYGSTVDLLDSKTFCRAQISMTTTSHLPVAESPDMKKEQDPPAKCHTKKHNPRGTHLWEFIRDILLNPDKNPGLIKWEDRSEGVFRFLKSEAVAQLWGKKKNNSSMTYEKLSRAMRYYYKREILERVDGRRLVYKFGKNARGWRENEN
Outline: as §1

SPI1 = SPI1 (Homo sapiens, UniProt P17947 1-270)
Outline: as §1

SPIB = SPIB (Homo sapiens, UniProt Q01892 1-262)
Outline: as §1

ELK3 = target: T6, ELK3 (Homo sapiens, UniProt P41970 1-407)
T6 sequence: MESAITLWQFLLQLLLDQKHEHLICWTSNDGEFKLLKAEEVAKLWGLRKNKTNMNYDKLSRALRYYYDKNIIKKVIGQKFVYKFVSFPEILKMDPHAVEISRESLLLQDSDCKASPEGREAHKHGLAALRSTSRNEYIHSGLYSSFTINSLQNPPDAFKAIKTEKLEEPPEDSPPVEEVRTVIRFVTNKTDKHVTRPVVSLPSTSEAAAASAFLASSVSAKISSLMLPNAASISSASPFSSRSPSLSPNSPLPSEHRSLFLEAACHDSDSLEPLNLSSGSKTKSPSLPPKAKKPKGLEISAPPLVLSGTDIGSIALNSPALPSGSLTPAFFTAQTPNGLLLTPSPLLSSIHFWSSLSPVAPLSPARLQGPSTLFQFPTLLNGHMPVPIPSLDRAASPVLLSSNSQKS
Outline: as §1

Chain of ELF1 (P32519 whole entry): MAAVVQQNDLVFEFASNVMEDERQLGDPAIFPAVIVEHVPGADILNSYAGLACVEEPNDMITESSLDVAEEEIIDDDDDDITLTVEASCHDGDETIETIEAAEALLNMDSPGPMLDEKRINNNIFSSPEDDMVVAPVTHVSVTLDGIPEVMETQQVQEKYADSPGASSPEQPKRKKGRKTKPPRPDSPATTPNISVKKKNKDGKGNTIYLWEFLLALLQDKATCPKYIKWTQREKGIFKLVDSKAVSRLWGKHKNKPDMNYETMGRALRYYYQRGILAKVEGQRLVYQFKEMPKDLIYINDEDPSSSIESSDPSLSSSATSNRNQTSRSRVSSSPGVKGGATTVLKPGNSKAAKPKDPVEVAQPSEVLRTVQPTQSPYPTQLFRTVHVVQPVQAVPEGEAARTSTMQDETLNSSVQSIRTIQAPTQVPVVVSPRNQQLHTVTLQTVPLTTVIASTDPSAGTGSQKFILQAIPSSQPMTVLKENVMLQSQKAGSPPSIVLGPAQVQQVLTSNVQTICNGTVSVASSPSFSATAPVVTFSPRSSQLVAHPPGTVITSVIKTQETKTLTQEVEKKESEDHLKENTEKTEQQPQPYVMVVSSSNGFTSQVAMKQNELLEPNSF
Chain of SPIB (Q01892 whole entry): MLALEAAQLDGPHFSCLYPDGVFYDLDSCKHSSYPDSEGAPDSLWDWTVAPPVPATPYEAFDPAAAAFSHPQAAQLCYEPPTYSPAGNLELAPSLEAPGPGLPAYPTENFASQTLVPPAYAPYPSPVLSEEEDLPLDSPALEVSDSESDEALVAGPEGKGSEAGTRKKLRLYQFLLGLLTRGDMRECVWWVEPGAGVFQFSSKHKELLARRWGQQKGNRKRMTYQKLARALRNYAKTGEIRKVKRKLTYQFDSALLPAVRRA

Sequence | binding signal (FLI1) | binding signal (ELK1) | binding signal (GABPA) | binding signal (ERG) | binding signal (ELF1) | binding signal (EHF) | binding signal (SPI1) | binding signal (SPIB) | binding signal (ELK3)
CTGACC | 1.4 fold enrichment (6-mer frequency, TF over GST control) | 1.41 fold enrichment (6-mer frequency, TF over GST control) | 1.41 fold enrichment (6-mer frequency, TF over GST control) | 1.23 fold enrichment (6-mer frequency, TF over GST control) | 1.46 fold enrichment (6-mer frequency, TF over GST control) | 1.59 fold enrichment (6-mer frequency, TF over GST control) | 1.25 fold enrichment (6-mer frequency, TF over GST control) | 1.26 fold enrichment (6-mer frequency, TF over GST control) | 1.33 fold enrichment (6-mer frequency, TF over GST control)
CTTTAG | 1.27 fold enrichment (6-mer frequency, TF over GST control) | 1.31 fold enrichment (6-mer frequency, TF over GST control) | 1.21 fold enrichment (6-mer frequency, TF over GST control) | 1.12 fold enrichment (6-mer frequency, TF over GST control) | 1.19 fold enrichment (6-mer frequency, TF over GST control) | 1.08 fold enrichment (6-mer frequency, TF over GST control) | 1.28 fold enrichment (6-mer frequency, TF over GST control) | 1.11 fold enrichment (6-mer frequency, TF over GST control) | 1.11 fold enrichment (6-mer frequency, TF over GST control)
GTTGCA | 1.25 fold enrichment (6-mer frequency, TF over GST control) | 1.15 fold enrichment (6-mer frequency, TF over GST control) | 1.16 fold enrichment (6-mer frequency, TF over GST control) | 1.01 fold enrichment (6-mer frequency, TF over GST control) | 1.14 fold enrichment (6-mer frequency, TF over GST control) | 1.2 fold enrichment (6-mer frequency, TF over GST control) | 1.15 fold enrichment (6-mer frequency, TF over GST control) | 1.1 fold enrichment (6-mer frequency, TF over GST control) | 1.25 fold enrichment (6-mer frequency, TF over GST control)
TACTAG | 1.09 fold enrichment (6-mer frequency, TF over GST control) | 1.09 fold enrichment (6-mer frequency, TF over GST control) | 1.07 fold enrichment (6-mer frequency, TF over GST control) | 1.06 fold enrichment (6-mer frequency, TF over GST control) | 1.11 fold enrichment (6-mer frequency, TF over GST control) | 1.09 fold enrichment (6-mer frequency, TF over GST control) | 1 fold enrichment (6-mer frequency, TF over GST control) | 1 fold enrichment (6-mer frequency, TF over GST control) | 1.05 fold enrichment (6-mer frequency, TF over GST control)
TCCGCG | 1.25 fold enrichment (6-mer frequency, TF over GST control) | 1.27 fold enrichment (6-mer frequency, TF over GST control) | 1.03 fold enrichment (6-mer frequency, TF over GST control) | 1.41 fold enrichment (6-mer frequency, TF over GST control) | 1.2 fold enrichment (6-mer frequency, TF over GST control) | 1.23 fold enrichment (6-mer frequency, TF over GST control) | 1.3 fold enrichment (6-mer frequency, TF over GST control) | 1.36 fold enrichment (6-mer frequency, TF over GST control) | 1.14 fold enrichment (6-mer frequency, TF over GST control)
TGTCCA | 1.18 fold enrichment (6-mer frequency, TF over GST control) | 1.18 fold enrichment (6-mer frequency, TF over GST control) | 1.1 fold enrichment (6-mer frequency, TF over GST control) | 1.19 fold enrichment (6-mer frequency, TF over GST control) | 1.19 fold enrichment (6-mer frequency, TF over GST control) | 1.16 fold enrichment (6-mer frequency, TF over GST control) | 1.08 fold enrichment (6-mer frequency, TF over GST control) | 1.13 fold enrichment (6-mer frequency, TF over GST control) | 1.14 fold enrichment (6-mer frequency, TF over GST control)
ACTCCC | 1.52 fold enrichment (6-mer frequency, TF over GST control) | 1.2 fold enrichment (6-mer frequency, TF over GST control) | 1.42 fold enrichment (6-mer frequency, TF over GST control) | 1.45 fold enrichment (6-mer frequency, TF over GST control) | 1.46 fold enrichment (6-mer frequency, TF over GST control) | 1.38 fold enrichment (6-mer frequency, TF over GST control) | 1.38 fold enrichment (6-mer frequency, TF over GST control) | 1.42 fold enrichment (6-mer frequency, TF over GST control) | 1.43 fold enrichment (6-mer frequency, TF over GST control)
